# Only some compounds are listed: those with a hit (about 4.3% of all), similar ones and a draw of the others.
# sPLA2-III inh = Blocks human group III sPLA2 activity. Q9NZ20. QFRET BODIPY PC-A2 liposome hydrolysis, fluorescence. inhibition, % at 12.2 µM. 370,000 compounds, 0.56% hits. AID 743126;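 active means inhibition above mean plus 3 SD of compounds lying within the high and low control bounds, cut at about 19% in these data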
# Target sequence (Q9NZ20 whole entry, looked up): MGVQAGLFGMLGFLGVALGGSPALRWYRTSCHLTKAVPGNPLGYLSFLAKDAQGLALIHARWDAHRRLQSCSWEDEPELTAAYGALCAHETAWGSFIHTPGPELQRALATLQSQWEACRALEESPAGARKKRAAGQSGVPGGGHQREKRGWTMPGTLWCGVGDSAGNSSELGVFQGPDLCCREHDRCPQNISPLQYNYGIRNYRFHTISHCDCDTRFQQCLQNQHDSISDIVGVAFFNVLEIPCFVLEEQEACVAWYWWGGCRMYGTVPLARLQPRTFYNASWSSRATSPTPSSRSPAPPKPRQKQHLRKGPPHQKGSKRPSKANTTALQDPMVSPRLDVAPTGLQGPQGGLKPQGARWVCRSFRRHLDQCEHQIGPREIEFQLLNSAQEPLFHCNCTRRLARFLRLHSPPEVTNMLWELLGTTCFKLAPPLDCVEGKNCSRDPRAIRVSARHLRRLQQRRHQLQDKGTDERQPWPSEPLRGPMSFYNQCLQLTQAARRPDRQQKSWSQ
# ADAM10 inh = ADAM10 inhibition, QFRET primary screen | recombinant ADAM10, EDANS/DABCYL FRET peptide cleavage, 3 h | O14672 | 370,000 compounds, 0.62% hits | inhibition, % at 7 µM;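 active means inhibition above a per-campaign cutoff equal to the mean of compounds falling between control-based bounds plus 3 SD, cut at about 20% in these data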
# FAS TE block = blocks the thioesterase domain of human fatty acid synthase; recombinant FAS-TE, OMFH fluorogenic substrate, fluorescence endpoint; AID 602261; 360,000 compounds, 0.67% hits; inhibition, % at 15 µM;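 active means compounds whose normalised, plate-corrected inhibition of enzyme fluorescence in the single-dose primary screen is 50% or more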
# GRIN3A LBD mod = NR3A (human) ligand-binding domain modulation. NR3A LBD differential scanning fluorimetry, Tm shift; 0% = protein alone, 100% = glycine-bound protein. Tm shift relative to glycine control, % at 25 µM. 340,000 compounds, 2.5% hits. AID 1259313;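 active means melting temperature shift of at least 10% of the positive control shift, at one fixed dose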
# ADAM17 inh = inhibits human ADAM17 | inhibition, % at 6.95 µM | 370,000 compounds, 0.83% hits | recombinant ADAM17, EDANS/DABCYL FRET peptide cleavage;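 active means inhibition above the mean of compounds lying between control limits plus 3 SD, set per campaign, cut at about 8.5% in these data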
# A number is an active result; - = inactive; . = no result given.
SMILES,sPLA2-III inh,ADAM10 inh,FAS TE block,GRIN3A LBD mod,ADAM17 inh
O=C(Cc1cccs1)Nc1cccc(C(=O)Nc2ccc(C(=O)O)cc2)c1,-,-,-,23,-
O=C(O)c1cccc(-c2csc(C(O)(c3ccccc3)C(F)(F)F)n2)c1 (configuration not stated),-,-,-,.,-
Cc1ccc(C)c(NC(=S)NNC(=O)c2sccc2C)c1,-,-,-,-,-
CCN(CC)CCCNC(=O)c1cc2c(-c3cccc(OC)c3)nn(C)c2s1,-,-,-,10.6,-
COc1ccc2c(c1C(=O)/C=C/c1ccccc1)OC(C)(C)C=C2,-,-,.,.,-
O=C(N/N=C/c1ccc(Cl)cc1Cl)c1cccc(N2CCCC2=O)c1,-,-,-,-,-
CCc1ccc2[nH]c3nc(N/N=C/c4ccc(O)cc4O)nnc3c2c1,-,-,-,19.2,-
Cc1ccc(-n2c(SCC(=O)N/N=C/C=C\c3ccccc3[N+](=O)[O-])nnc2-c2ccccc2)cc1,-,-,.,.,-
COc1ccc([C@@H]2[C@@H]3C(=O)N(C(C)(C)C)C(=O)[C@@H]3[C@]3(CC(C)C)C(=O)N(c4ccccc4)C(=O)N23)cc1,-,-,-,-,-
O=C(CN1C(=O)CCSc2ccccc21)Nc1ccc(F)cc1F,-,-,.,.,-
Cn1c2ccccc2c(=O)c2cc(C#Cc3cccc(N)c3)ccc21,.,.,-,22,.
COCc1c(C(=O)N/N=C/c2c[nH]c3ccccc23)nnn1-c1nonc1N,-,-,-,18.1,-
CCc1ccc(-c2cc(C)no2)cc1S(=O)(=O)NCCN1CCC(C)CC1,-,-,-,15,-
Cc1cc(C)cc(N(CC(=O)NCc2ccc(F)cc2)C(=O)c2snc(C(N)=O)c2N)c1,-,-,-,11.4,-
CC1CCCCC1N(C(=O)c1cc(C2CC2)on1)C1CCCCCC1 (configuration not stated),-,-,.,.,-
CCn1c(SCC(=O)c2ccc(-c3ccccc3)cc2)nnc1-c1ccc(C(C)(C)C)cc1,-,-,.,.,-
Cc1ccc(C(O)(C(=O)NNc2ccccn2)c2ccc(C)cc2)cc1,-,-,-,-,-
O=C(Nc1ccc(F)cc1)Nc1ccc(N2CCCC2)c(S(=O)(=O)Nc2ccccc2Cl)c1,-,-,-,34,-
C[C@H]1COc2cc(NCCO)ccc2S(=O)(=O)N1,-,-,.,.,-
O=C(c1ccc(NS(=O)(=O)c2cccs2)cc1)N1CCOCC1,-,-,-,11,-
Cn1c(=O)c2cc(S(=O)(=O)N3CCN(Cc4ccccc4)CC3)ccc2n(C)c1=O,-,-,.,.,-
CCCN(CCC)Cc1c(C(=O)N/N=C/c2ccc(Br)cc2)nnn1-c1nonc1N,-,-,-,22.0,-
Cc1cc(CNC(=O)c2cccc3c2C(=O)c2ccc(-c4ccc(F)cc4OCc4ccccc4)cc2S3(=O)=O)c(C(F)(F)F)o1,-,-,-,17.0,-
COC(=O)[C@]12C[C@H](CC(=O)NCc3ccc(C)o3)C(=O)N(CCc3ccc(OC)c(OC)c3)C1=C[C@H](C(C)(C)C)O[C@@H]2C,-,-,.,.,-
Cc1ccccc1CS(=O)(=O)Cc1ccc(C(=O)Nc2ccc(F)cc2F)o1,-,-,.,.,-
SMILES,sPLA2-III inh,ADAM10 inh,FAS TE block,GRIN3A LBD mod,ADAM17 inh
CCOC(=O)N1CCN(c2ccc(F)cc2[N+](=O)[O-])CC1,-,-,-,23,-
Cc1ccc(C(=O)Nc2ccc(Nc3ccccc3)cc2)cc1Br,-,-,-,25.5,-
O=C(/C=C/c1ccccc1)Nc1cccc(C(=O)NCc2ccccc2)c1,-,-,.,.,-
CCc1cc2c(nc1CC)CCCN2S(=O)(=O)c1ccc(C#N)cc1,-,-,.,.,-
Cc1ccccc1C(=O)Nc1ccc(-c2nc3ccc(C(=O)c4ccccc4)cc3[nH]2)cc1,-,-,-,17,-
O=C(N/N=C/c1cc(Br)cc(Br)c1O)c1ccncc1,-,-,.,-,-
N#CCSc1nc(-c2ccccc2)c2cc(Cl)ccc2n1,-,-,-,17.9,-
C=CCOC(=O)N1CCN(C(=O)c2ccc3nc(C)n(C4CCCC4)c3c2)CC1,-,-,.,.,-
COc1ccc(/C=C/C(=O)c2oc3ccc(F)cc3c2C)cc1,.,.,-,13,.
COc1cc([N+](=O)[O-])ccc1NC(=O)Nc1ccc2c(c1)OCCO2,-,-,-,-,-
O=C(Nc1ccc(F)cc1)Nc1ccc2c(c1)OCO2,-,-,-,11,-
Nc1ccc(C(=O)Nc2ccc(NC(=O)c3ccco3)c(O)c2)cc1,-,-,-,22,-
O=C(NCCCc1ccccc1)O[C@@H]1CC[C@@]23CCCN2C(=O)CCC[C@H]3C1,-,-,.,.,-
CCOc1ccc(NC(=O)c2cn(-c3ccc(OCC)cc3)c(=O)c3cc(OC)c(OC)cc23)cc1,-,-,-,-,-
CC(=O)Nc1ccc(-c2csc(N/N=C\c3ccncc3)n2)cc1,-,-,-,15,-
CC1CCN(C(=O)c2[nH]cnc2C(=O)NCc2ccccc2)CC1,-,-,-,-,-
CC(C)(C)c1ccc(OCc2ccc(C(=O)N/N=C/c3ccc(O)c(O)c3)cc2)cc1,-,-,-,23.8,-
CC(=O)Nc1ccc(S(=O)(=O)Nc2nc3ccccc3nc2Nc2ccc3ccccc3c2)cc1,-,-,-,34,-
O=C(/C=C/c1ccccc1)Nc1ccc2c(c1)C(=O)NC2=O,-,-,-,14,-
CC(C)C[C@H]1COc2c(Cl)cccc2S(=O)(=O)N1,-,-,.,.,-
COc1ccc(C(=O)O/N=C(\N)c2ccccc2)cc1,-,-,-,.,-
CON(C)C(=O)C(C)(C)CC#CCN(CC#Cc1ccccc1)S(=O)(=O)c1ccc(C)cc1,-,-,.,.,-
Cc1ccccc1NS(=O)(=O)c1ccc(NC(=O)CSCc2ccc(Br)cc2)cc1,-,32,-,22,15
COC(=O)C(C(=O)N1CCN(C)CC1)C1CCCCCC1 (configuration not stated),-,-,-,13,-
S=c1[nH]nc(-c2cccnc2)n1/N=C/c1ccc(Br)s1,-,-,-,-,-
C#CCOCCOCCOCCNc1nc(N2CCN(C(=O)[C@H]([C@@H](C)CC)n3cc([C@@H](N)CC(C)C)nn3)CC2)nc(N2CCN(C(=O)[C@H](CCCCN)n3cc([C@@H](N)CC(C)C)nn3)CC2)n1,.,.,.,10.1,.
Cc1cc(C(=O)OCC(=O)Nc2cccc(S(=O)(=O)N(C)C)c2)c2ccccc2n1,-,-,-,-,-
CN1[C@@H](Cc2ccccc2)COc2cccc(F)c2S1(=O)=O,-,-,.,.,-

# Screening data (PubChem BioAssay)
